# Results as given in PubChem BioAssay AID1159580 (chemical genetic matrix, 2015).
# Where “and” joins values, the source holds several entries; their conditions need not be identical. Equal entries are not always repeated. In all, about 5,500 compounds went through this assay and about 2,000 (36%) were called active. Another 18% or so got no clear call; they are omitted. Some of the results follow. Unmarked numbers belong to inactive results. Rule as the data show it: active = normalized growth mostly below about 0.91 (no sharp cut-off); inconclusive = no clear call, values can overlap the other calls; inactive = mostly above about 0.92.
# Experiment: chemical genetic growth profiling, strain panel (AID 1159580);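 also: tested at 20 µM; growth read once vehicle control cultures reached saturation at 30 °C; 1 = growth at the plate median or of vehicle wells; lower values mean less growth of the strain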
# Conditions: S. cerevisiae deletion strains, growth OD
smiles,measurement,setting,value
COC(=O)NC(=S)Nc1ccccc1NC(=S)NC(=O)OC,normalized growth,"locus YAL013W, strain DEP1, hits give low values",1
same,normalized growth,"locus YAL021C, strain ccr4, hits give low values",0.92
same,normalized growth,"locus YAL026C, strain drs2, hits give low values",0.975
same,normalized growth,"locus YAL030W, strain snc1, hits give low values",0.986
same,normalized growth,"locus YBL061C, strain skt5, hits give low values",0.99
same,normalized growth,"locus YBR009C, strain hhf1, hits give low values",0.973
same,normalized growth,"locus YBR021W, strain FUR4, hits give low values",1.02
same,normalized growth,"locus YBR023C, strain chs3, hits give low values",0.966
same,normalized growth,"locus YBR171W, strain sec66, hits give low values",0.974
same,normalized growth,"locus YBR229C, strain ROT2, hits give low values",1
same,normalized growth,"locus YBR231C, strain swc5, hits give low values",1
same,normalized growth,"locus YBR279W, strain paf1, hits give low values",0.983
same,normalized growth,"locus YCL011C, strain gbp2, hits give low values",0.978
same,normalized growth,"locus YCL016C, strain dcc1, hits give low values",0.974
same,normalized growth,"locus YCL029C, strain bik1, hits give low values",1.03
same,normalized growth,"locus YCL069W, strain vba3, hits give low values",0.978
same,normalized growth,"locus YCR088W, strain abp1, hits give low values",0.975
same,normalized growth,"locus YDL005C, strain med2, hits give low values",0.963
same,normalized growth,"locus YDL035C, strain GPR1, hits give low values",0.992
same,normalized growth,"locus YDL040C, strain nat1, hits give low values",0.973
same,normalized growth,"locus YDL074C, strain BRE1, hits give low values",1.03
same,normalized growth,"locus YDL101C, strain DUN1, hits give low values",1.02
same,normalized growth,"locus YDL134C, strain PPH21, hits give low values",1
same,normalized growth,"locus YDL185W, strain tfp1, hits give low values",1
same,normalized growth,"locus YDL192W, strain arf1, hits give low values",1.01
same,normalized growth,"locus YDR001C, strain nth1, hits give low values",0.976
same,normalized growth,"locus YDR069C, strain doa4, hits give low values",0.909
same,normalized growth,"locus YDR101C, strain arx1, hits give low values",1.01
same,normalized growth,"locus YDR137W, strain rgp1, hits give low values",0.945
same,normalized growth,"locus YDR150W, strain NUM1, hits give low values",0.996
same,normalized growth,"locus YDR159W, strain sac3, hits give low values",0.969
same,normalized growth,"locus YDR162C, strain NBP2, hits give low values",1.01
same,normalized growth,"locus YDR195W, strain ref2",1.04
same,normalized growth,"locus YDR297W, strain sur2, hits give low values",0.984
same,normalized growth,"locus YDR318W, strain mcm21, hits give low values",1.02
same,normalized growth,"locus YDR334W, strain swr1, hits give low values",0.972
same,normalized growth,"locus YDR335W, strain msn5, hits give low values",0.97
same,normalized growth,"locus YDR388W, hits give low values",1.02
same,normalized growth,"locus YDR392W, strain spt3, hits give low values",0.724 (active)
same,normalized growth,"locus YDR502C, strain sam2, hits give low values",0.993
same,normalized growth,"locus YEL003W, strain gim4, hits give low values",0.959
same,normalized growth,"locus YEL037C, strain rad23, hits give low values",0.973
same,normalized growth,"locus YEL061C, strain CIN8 (second series), hits give low values",0.979
same,normalized growth,"locus YEL061C, strain CIN8, hits give low values",0.996
same,normalized growth,"locus YER015W, strain faa2, hits give low values",0.981
same,normalized growth,"locus YER016W, strain bim1, hits give low values",0.963
same,normalized growth,"locus YER110C, hits give low values",1.02
same,normalized growth,"locus YER111C, strain swi4, hits give low values",0.958
same,normalized growth,"locus YER155C, strain BEM2 (second series), hits give low values",0.753 (active)
same,normalized growth,"locus YER155C, strain BEM2, hits give low values",1.01
same,normalized growth,"locus YER167W, strain BCK2, hits give low values",0.977
same,normalized growth,"locus YFR010W, strain ubp6, hits give low values",0.984
same,normalized growth,"locus YGL078C, strain dbp3, hits give low values",0.982
same,normalized growth,"locus YGL086W, strain mad1, hits give low values",0.997
same,normalized growth,"locus YGL167C, strain pmr1, hits give low values",0.976
same,normalized growth,"locus YGL173C, strain kem1, hits give low values",0.985
same,normalized growth,"locus YGL227W, strain vid30, hits give low values",0.977
same,normalized growth,"locus YGL240W, strain doc1, hits give low values",0.972
same,normalized growth,"locus YGL248W, strain PDE1, hits give low values",1.01
same,normalized growth,"locus YGL253W, strain hxk2, hits give low values",1
same,normalized growth,"locus YGR078C, strain PAC10, hits give low values",0.996
same,normalized growth,"locus YGR135W, strain pre9, hits give low values",1
same,normalized growth,"locus YGR229C, strain SMI1, hits give low values",0.986
same,normalized growth,"locus YGR252W, strain gcn5, hits give low values",0.981
same,normalized growth,"locus YHR013C, strain ard1, hits give low values",0.886
same,normalized growth,"locus YHR027C, strain rpn1, hits give low values",0.985
same,normalized growth,"locus YHR030C, strain SLT2, hits give low values",0.997 and 0.983
same,normalized growth,"locus YHR079C, strain IRE1 (second series), hits give low values",1.02
same,normalized growth,"locus YHR079C, strain IRE1, hits give low values",0.938
same,normalized growth,"locus YHR094C, strain hxt1, hits give low values",1.01
same,normalized growth,"locus YHR129C, strain ARP1, hits give low values",1.01
same,normalized growth,"locus YHR142W, strain chs7, hits give low values",0.943
same,normalized growth,"locus YHR200W, strain rpn10, hits give low values",1.01
same,normalized growth,"locus YIL066C, strain RNR3, hits give low values",1.01
same,normalized growth,"locus YIL073C, strain SPO22, hits give low values",0.999
same,normalized growth,"locus YIL125W, strain kgd1, hits give low values",0.998
same,normalized growth,"locus YIR030C, strain dcg1, hits give low values",1.02
same,normalized growth,"locus YJL092W, strain hpr5, hits give low values",0.977
same,normalized growth,"locus YJL095W, strain BCK1 (second series), hits give low values",0.978
same,normalized growth,"locus YJL095W, strain BCK1, hits give low values",1.04 and 0.967
same,normalized growth,"locus YJL115W, strain asf1, hits give low values",0.966
same,normalized growth,"locus YJL129C, strain trk1, hits give low values",0.939
same,normalized growth,"locus YJL134W, strain LCB3, hits give low values",1
same,normalized growth,"locus YJL154C, strain vps35, hits give low values",0.963
same,normalized growth,"locus YJL164C, strain tpk1, hits give low values",0.965
same,normalized growth,"locus YJL166W, strain qcr8, hits give low values",0.979
same,normalized growth,"locus YJL168C, strain set2, hits give low values",1.02
same,normalized growth,"locus YJL187C, strain SWE1 (second series), hits give low values",1.04
same,normalized growth,"locus YJL187C, strain SWE1, hits give low values",0.986
same,normalized growth,"locus YJR043C, strain POL32, hits give low values",1.04
same,normalized growth,"locus YJR066W, strain TOR1, hits give low values",0.87
